# High-throughput results: PubChem, several laboratories
# Bfl-1 A1 inh = caspase 3/7 activation in MEF A1-2A-BIM cells, primary screen, A1 inhibitor project, cell-based, luminescence, HTS; Caspase-Glo 3/7 luminescence, 3 h; percent of clofoctol response, vehicle zero; 330,000 tested, 0.066% active; caspase activation, % (concentration not given with the values);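 active = over half of replicate activation scores above 10%, or exactly half above 10 with the replicate mean above 10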
# aDG glyco act = activators of alpha-DG glycosylation, primary screen, uHTS, Pro5-aDG cells, AlphaScreen | 360,000 tested, 0.22% active | AID 624168, 2012 | activation, % at 10 µM | alpha-DG glycosylation AlphaScreen (IIH6); 0% Pro5, 100% B10-LARGE cell signal;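 active = activation of at least 8% versus controls, or a plate z-score of at least 8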;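 also: Pro5 are CHO cells carrying HIG-tagged alpha-DG that lacks glycosylation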
# ARNT TACC3 PPI = disruptors of ARNT/TACC3 protein interaction, primary screen, biochemical, AlphaScreen, single concentration; Transforming acidic coiled-coil-containing protein 3 (Homo sapiens), Q9Y6A5; AlphaScreen His-ARNT PAS-B/GST-TACC3 binding, luminescence; TACC3 fragment carries E629A point mutation; inhibition, % at 9.99 µM; 390,000 tested, 0.66% active; AID 623870, 2012;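 active = mean inhibition of replicates at least 50% and at least half of replicates each reaching 50%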;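 also: 0% = complete ARNT plus TACC3 wells and 100% = ARNT alone without TACC3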
# AI-2 QS mod = Vibrio harveyi AI-2 quorum sensing modulators, primary screen, JMH597 strain, luminescence/OD600 ratio | Vibrio harveyi JMH597 AI-2 luminescence/OD600 ratio, 9 h; active compounds read low; strain lacks LuxN and CqsS sensors; 0 = neutral-control median | activity change, % at 7.5 µM | 300,000 tested, 0.4% active; in the data active = activity change below about -75%, passing the limit was not always enough;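 also: luminescence divided by OD600 gain over 9 h not by final OD600 alone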
# SUMO Mot1 rescue = yeast Mot1-301 growth rescue at high temperature, primary screen, SUMOylation pathway inhibitor project, S. cerevisiae, ATP luminescence, 38.5C. S. cerevisiae Mot1-301 growth rescue; percent above DMSO median, 100 means doubled. AID 2716, 2010. growth rescue, % at 18.8 µM. 320,000 tested, 1% active;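 active = every valid replicate shows activation above 250% relative to neutral control wells; inactive = the rest, any valid replicate at or below 250%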;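 also: OY570 slx delta 5 strain wells were the positive control but not used for scaling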
# aDG glyco conf = alpha-DG glycosylation enhancers, retest, confirmation, single concentration, Pro5-aDG cells; activation, % at 10 µM (by protocol); shares compounds with aDG glyco act; IIH6 AlphaLISA; scaled to LARGE-overexpressing B10 cells as 100%; AID 651671, 2012; 600 tested, 17% active;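 active = activation of at least 7% in one or more replicates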;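 also: cells exposed to compound for two days before detection; 0% = DMSO-treated Pro5 cells and 100% = DMSO-treated B10-LARGE cells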
# Active calls of the source: *; u = inconclusive; x = no result shown. An excerpt weighted towards active compounds, which were near 1.8% of everything screened.
SMILES,Bfl-1 A1 inh,aDG glyco act,ARNT TACC3 PPI,AI-2 QS mod,SUMO Mot1 rescue,aDG glyco conf
O=C(Nc1cccc2ccccc12)c1ccc([N+](=O)[O-])s1,0,12*,x,18,23,5.7*
O=C(NC(=S)N1CCN(Cc2ccc3c(c2)OCO3)CC1)c1ccc(Cl)cc1,1,0,11,9,6,x
Cn1c(Br)nc2c1c(=O)n(Cc1ccccc1)c(=O)n2C,0,2.4*,-7,21,5,1
CC(Oc1cccc(Cl)c1)C(=O)Nc1ccc(S(=O)(=O)N(C)C2CCN(C)CC2)cc1 (stereo not given),0,5.7*,4,x,0,5.3*
CCN(CCCNC(=O)C1c2ccccc2C(=O)N(CCOC)C1c1ccc(F)cc1)Cc1ccccc1 (stereo not given),0,0,6,6,-1,x
C=CCNC(=O)c1scc2c1CCCC2,0,0,x,7,4,x
Clc1ccccc1-c1nnc(-c2cccs2)o1,-12,0,1,-5,-2,x
COc1ccc(-c2nc(NC(=O)c3nc4nccc(C)n4n3)sc2C)cc1,0,-1,0,29,18,x
CCc1cc(C(=O)c2ccc(C)cc2)c(NC(=O)CCl)s1,0,10*,2,32,-9,-1
Cc1ccc(-c2csc3ncnc(SCC(=O)c4ccc5c(c4)OCCO5)c23)cc1,1,0,6,36,-1,x
CCC1CCCCN1CCCNC(=O)c1cn(CC)c2ccc(S(=O)(=O)N3CCc4ccccc4C3)cc2c1=O (stereo not given),1,9.1*,-3,3,x,0
Cc1c(O)cc2c(c1O)C(=O)CC(c1ccc(O)cc1)O2 (stereo not given),1,4.7*,-1,34,10,-1
Cc1cc(C(=O)NNC(=O)c2cccs2)c(C)o1,-1,0,x,x,185,x
CCC(CC)NC(=O)c1ccc(NS(=O)(=O)c2ccc3[nH]c(=O)[nH]c3c2)cc1,0,3,x,32,-23,x
COc1ccccc1C(=O)Nc1ccc2c(c1)CCCN2C(=O)c1ccccc1,-13,9.6*,-1,28,8,0
N#Cc1ccccc1Cn1c(=O)n(-c2ccc(CC(=O)NCc3ccco3)cc2)c(=O)c2sccc21,1,10*,-3,21,13,0
COC(=O)[C@@]1(C)[C@H]2C(=O)N(Cc3ccccc3)C(=O)[C@H]2[C@H]2CN=C(SCc3ccc(C#N)cc3)N21,x,5.6*,-3,x,x,1
Cc1cc(OC(=O)c2cccs2)ccc1C(C)C,0,0,-6,22,14,x
Cn1c(-c2ccc3c(c2)OCO3)cnc1NCc1cccc(Cl)c1,1,1,7,4,-1,x
NC(=S)N/N=C/c1coc2c(ccc3ccccc32)c1=O,-1,9.0*,2,7,158,0
CC(=O)C(Sc1nnnn1-c1ccccc1)C(C)=O,0,0,-6,9,-17,x
CSCCCc1cn([C@@H](CO)C(=O)NCCCCCCCCCCC(=O)N2CCNCC2)nn1,u,0,-12,-1,133,x
Cc1ccc(NS(=O)(=O)c2ccc(C(=O)NC3CCN(Cc4ccccc4)CC3)cc2)cc1,1,13*,8,x,16,4.8*
CN1CCN(S(=O)(=O)c2ccc(N(C)Cc3ccc(C(F)(F)F)cc3)c([N+](=O)[O-])c2)CC1,-1,5.8*,x,x,-11,1
OCCN1CCN(Cc2cc(Br)cc(Br)c2O)CC1,-1,0,-27,14,13,x
O=C(Nc1ccccc1F)c1ccc([N+](=O)[O-])s1,-4,16*,31,-115*,-34,3.7*
